High-throughput results from PubChem.
Most compounds without a hit are left out; they make up all but 1.8% or so of the library.
aDG glyco up: alpha-DG glycosylation activation. Pro5-aDG cells, alpha-DG glycosylation AlphaScreen (IIH6); 0% Pro5, 100% B10-LARGE cell signal. activation, % at 10 µM. 360,000 tested, 0.22% active. AID 624168;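 active = activation of at least 8% versus controls, or a plate z-score of at least 8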;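 note: Pro5 are CHO cells carrying HIG-tagged alpha-DG that lacks glycosylation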
AI-2 QS mod: modulators of Vibrio harveyi AI-2 quorum sensing system. Vibrio harveyi JMH597 AI-2 luminescence/OD600 ratio, 9 h; stronger effect = lower value; strain lacks LuxN and CqsS sensors; 0 = neutral-control median. activity change, % at 7.5 µM. 300,000 tested, 0.4% active. AID 2094; in the data active = activity change below about -75%, passing the limit was not always enough;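 note: luminescence divided by OD600 gain over 9 h not by final OD600 alone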
Mot1-301 SUMO: blocks SUMOylation pathway, rescuing yeast Mot1-301 growth; AID 2716; 320,000 tested, 1% active; S. cerevisiae Mot1-301 growth rescue, ATP luminescence, 38.5C; percent above DMSO median, 100 means doubled; growth rescue, % at 18.8 µM;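 active = every valid replicate shows activation above 250% relative to neutral control wells; inactive = the rest, any valid replicate at or below 250%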;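 note: OY570 slx delta 5 strain wells were the positive control but not used for scaling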
A1 inh: inhibitors of the anti-apoptotic protein A1, read as caspase activation | MEF A1-2A-BIM cells, Caspase-Glo 3/7 luminescence, 3 h; percent of clofoctol response, vehicle zero | caspase activation, % (no concentration beside the values) | 330,000 tested, 0.066% active | AID 2462;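 active = over half of replicate activation scores above 10%, or exactly half above 10 with the replicate mean above 10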
ARNT TACC3 PPI: ARNT/TACC3 interaction disruption. Q9Y6A5. AlphaScreen His-ARNT PAS-B/GST-TACC3 binding, luminescence; TACC3 fragment carries E629A point mutation. inhibition, % at 9.99 µM. 390,000 tested, 0.66% active;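 active = mean inhibition of replicates at least 50% and at least half of replicates each reaching 50%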;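 note: 0% = complete ARNT plus TACC3 wells and 100% = ARNT alone without TACC3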
Mot1 SUMO dose: SUMO pathway inhibitors in yeast Mot1-301 growth; shares compounds with Mot1-301 SUMO; growth activity, percent, % at 42 µM; AID 493004; S. cerevisiae Mot1-301 galactose growth, ATP luminescence, 24 h; -100 = growth of slx-deleted rescue strain; 2,300 tested, under 10 active;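 active = Signal drops as the depositor expects, and the fitted half-maximal dose is no more than ten times the top valid tested dose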;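 note: more negative values mean stronger growth rescue toward the control strain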
Active calls of the source: *; x = no result given; + = active, no number; [ ] = another dose, or the depositor's remark.

SMILES | aDG glyco up | AI-2 QS mod | Mot1-301 SUMO | A1 inh | ARNT TACC3 PPI | Mot1 SUMO dose
COc1ccccc1NS(=O)(=O)c1cc(Cl)ccc1OC | -0.1 | -6.0 | 442.4* | 0.9 | 3.3 | 0.9
O=C(c1ccc(OC2CCN(CCc3ccccc3)CC2)cc1)N1CCCC1 | 0.0 | 1.8 | 608.3* | -0.5 | -4.8 | -0.4
O=C(CSc1nc2ccc(Cl)cc2[nH]1)NCc1ccco1 | 0.3 | 23.3 | 358.5* | 0.1 | 1.4 | -0.1
O=C1c2ccccc2NC(c2ccccc2O)N1O (stereo not given) | -0.1 | 49.0 | 383.8* | -0.3 | 3.5 | -0.6
O=C(COc1coc(CN2CCN(c3ccccc3)CC2)cc1=O)NCC1CCCO1 (stereo not given) | 1.3 | -6.9 | -12.2 | -2.5 | -1.7 | x
CC(=O)N1CCc2cc(S(=O)(=O)NCCC3=CCCCC3)ccc21 | 5.0 | -5.5 | + | -0.1 | -4.7 | 0.0
COc1ccccc1C1CC(=O)NC(C)=C1C(=O)OCC1CCCO1 (stereo not given) | 0.0 | 6.1 | -16.9 | 0.4 | 0.9 | x
CCn1nc(C(=O)OCc2cccc(S(=O)(=O)N(C)C)c2)c2ccccc2c1=O | -0.2 | 19.9 | 849.8* | -1.0 | -8.4 | -0.6
CC(C(=O)N1CCN(C(=O)c2ccco2)CC1)n1sc2ccccc2c1=O (stereo not given) | 0.2 | 1.9 | 379.9* | 0.3 | -6.8 | 1.0
CCOc1ccc2nc(CN3CCN(Cc4ccccc4OCC)C(CCO)C3)ccc2c1 (stereo not given) | 0.2 | 12.7 | 510.7* | 1.3 | -13.2 | -0.3
COc1ccc(/C=N\NC(=O)c2cc(OCC(F)(F)F)ccc2OCC(F)(F)F)cc1 | -0.3 | 28.3 | 797.3* | 0.6 | -4.1 | 0.4
COc1ccc([N+](=O)[O-])c2c(=O)ccoc12 | 0.0 | 17.4 | 585.2* | 0.2 | -7.6 | -0.2
COc1ccc(NC(=O)c2ccccc2-c2ccccc2)cc1 | 0.1 | 41.7 | 1.7 | 0.6 | -5.0 | x
COCCNc1ncnc2c1ncn2[C@H]1CN(Cc2ccccc2)C[C@@H](CO)O1 | -0.1 | x | x | x | x | x
CC1=C(C#N)C(NC(=O)C2CC2)(C(F)(F)F)C(=O)N1 (stereo not given) | -0.2 | 19.8 | 17.1 | -0.1 | -8.9 | x
CSc1ccc(CCNC(=O)C2CCCN(S(=O)(=O)N3CCOCC3)C2)cc1 (stereo not given) | -0.2 | 28.5 | 564.3* | 0.8 | -4.0 | 0.3
CC(C)NC(=O)N[C@H]1CC[C@@H](CC(=O)O)O[C@@H]1CO | x | x | x | x | -0.4 | x
CC(=O)Oc1ccc2ccccc2c1C(NC(=O)Cc1ccccc1)c1ccccc1Cl (stereo not given) | 0.1 | 3.6 | 20.4 | -0.1 | 1.3 | x
O=C(NCC1CCCO1)C(=O)N/N=C/c1ccc(O)c(Cl)c1 (stereo not given) | -0.1 | 9.7 | -8.0 | 0.2 | -1.0 | x
COc1ccccc1CNC(=O)CCC(=O)Nc1nnc(C(C)C)s1 | -0.3 | 9.7 | 928.4* | x | -2.4 | 0.0
CCC(=O)Nc1ccc(Br)c(Cl)c1 | 0.0 | 3.6 | 702.5* | -0.4 | -2.1 | 0.6
CCCCC1=CC2=CC(=O)C(C)(OC(=O)CC)C(=O)C2=CN1CCc1ccc(Br)cc1 (stereo not given) | 0.0 | 2.3 | 525.9* | 0.5 | 3.8 | -0.4
COc1ccc(S(=O)(=O)NCc2ccc(C(=O)O)cc2)cc1 | -0.2 | 20.7 | 7.8 | 0.0 | -9.6 | x
Cc1ccc(S(=O)(=O)NCc2ccc(C(=O)N3CCN(c4ccccn4)CC3)cc2)cc1 | 0.4 | 4.7 | 662.0* | -0.7 | x | 0.6
Cc1ccc(C(=O)NCc2ccc(F)cc2)s1 | 0.2 | -10.0 | 6.0 | 1.0 | 0.7 | x
SMILES | aDG glyco up | AI-2 QS mod | Mot1-301 SUMO | A1 inh | ARNT TACC3 PPI | Mot1 SUMO dose
CCN(CC)C1CCN(C(=O)c2cc(COc3ccc(-n4cncn4)cc3)on2)C1 (stereo not given) | -0.2 | 13.5 | 511.6* | -1.0 | -3.6 | 0.2
COc1ccccc1CC(=O)Nc1ccc(OC)c(OC)c1 | 0.0 | -4.3 | 8.2 | 0.4 | -2.7 | x
Cn1nc(C(C)(C)C)c([N+](=O)[O-])c1C(=O)Nc1ccccc1 | 0.0 | 15.8 | 586.4* | 1.2 | -0.6 | -0.4
CC(C)NC(=S)NC(=O)/C=C/c1ccc(F)cc1 | 0.7 | 7.4 | 11.4 | 0.8 | 1.7 | x
O=C(Nc1ccc(N2CCOCC2)cc1)c1cccc(S(=O)(=O)N2CCCCC2)c1 | 0.4 | -0.7 | x | x | -7.1 | x
COc1ccc(CCNC(=O)C/C(C)=N/NC(=O)COc2ccc(C)cc2Br)cc1OC | 0.2 | -3.1 | 904.0* | -0.3 | 3.9 | 0.3
O=C(CSc1ccccc1)NCc1ccco1 | 0.0 | 14.2 | x | 1.5 | -6.1 | x
CCOC(=O)c1c(C)[nH]c(C(=O)N/N=C\c2ccccc2O)c1C | 1.3 | 14.5 | -3.0 | -1.9 | 2.0 | x
Cc1ccc(OC(=O)c2ccc3c(=O)n4c(nc3c2)CCC4)cc1 | 0.0 | x | x | x | -3.2 | x
CCOC(=O)c1[nH]c2ccc(Br)cc2c1NC(=O)CCN1CCN(C(=O)OCC)CC1 | -0.1 | 30.1 | -7.3 | -0.4 | x | x
CCCCCOC(=O)C1=C(C)N(C)C(=O)NC1c1cc(Br)c(O)c(OC)c1 (stereo not given) | 0.0 | 19.8 | 879.0* | 0.2 | 10.1 | -0.3
COc1cc(C(=O)COC(=O)c2cc([N+](=O)[O-])ccc2N2CCOCC2)ccc1OC(F)F | 0.1 | x | 662.4* | -0.6 | 7.4 | -0.8
C[C@H](NC(=O)OC(C)(C)C)C(=O)NCC1CCC(C(=O)N[C@@H](Cc2ccccc2)C(=O)O)CC1 (stereo not given in full) | 0.0 | 13.3 | 477.4* | 3.4 | x | 0.6
Cc1noc(C)c1S(=O)(=O)N1CCCC(C(=O)NCC2CCCO2)C1 (stereo not given) | 0.0 | 11.8 | + | 0.1 | x | 0.5
CCOc1ccccc1Nc1cc2n(c(=O)n1)CCc1cc(OC)c(OC)cc1-2 | -0.2 | 5.0 | 1.9 | 0.5 | 17.7 | x
CCCCn1c(N)c(N(CC(C)C)C(=O)c2cc(-c3ccc(OC)cc3)nc3ccccc23)c(=O)[nH]c1=O | 0.1 | x | x | x | -4.1 | x
c1ccc(CSc2ncn(-c3ccccc3)n2)cc1 | 0.0 | -63.3 | 10.5 | -0.9 | -13.4 | x
COCCn1c(N)c(N(Cc2ccccc2)C(=O)CN2C(=O)NC(C)(c3ccccc3)C2=O)c(=O)[nH]c1=O (stereo not given) | 0.6 | 6.6 | 530.9* | 0.1 | -3.4 | -0.2
COc1ccc(C(=O)N(C(C)C)C(C)C)c(OC)c1 | -0.1 | 20.0 | -5.8 | 0.1 | -21.4 | x
Cc1cc(OCC(=O)NCC2CCC(C(=O)O)CC2)c2c(C)c(C)c(=O)oc2c1 (stereo not given) | 0.1 | 0.7 | 358.5* | 0.6 | 2.1 | 0.6
